Common to all, as to parameters: scale not given: direction of the effect not stated beside the values
The target in assay [1] is Protein translocase subunit SecA (Escherichia coli (strain K12)) (UniProt P10408). The assay is described as follows: Assay to Identify E. coli SecA ATPase Inhibitors. It is filed as functional. The note with it: 30 µM.
Assay [2] addresses T1, Ubiquitin-activating enzyme e1, putative (Leishmania donovani (strain BPK282A1)) (UniProt E9BSI1).
T1 sequence (whole entry): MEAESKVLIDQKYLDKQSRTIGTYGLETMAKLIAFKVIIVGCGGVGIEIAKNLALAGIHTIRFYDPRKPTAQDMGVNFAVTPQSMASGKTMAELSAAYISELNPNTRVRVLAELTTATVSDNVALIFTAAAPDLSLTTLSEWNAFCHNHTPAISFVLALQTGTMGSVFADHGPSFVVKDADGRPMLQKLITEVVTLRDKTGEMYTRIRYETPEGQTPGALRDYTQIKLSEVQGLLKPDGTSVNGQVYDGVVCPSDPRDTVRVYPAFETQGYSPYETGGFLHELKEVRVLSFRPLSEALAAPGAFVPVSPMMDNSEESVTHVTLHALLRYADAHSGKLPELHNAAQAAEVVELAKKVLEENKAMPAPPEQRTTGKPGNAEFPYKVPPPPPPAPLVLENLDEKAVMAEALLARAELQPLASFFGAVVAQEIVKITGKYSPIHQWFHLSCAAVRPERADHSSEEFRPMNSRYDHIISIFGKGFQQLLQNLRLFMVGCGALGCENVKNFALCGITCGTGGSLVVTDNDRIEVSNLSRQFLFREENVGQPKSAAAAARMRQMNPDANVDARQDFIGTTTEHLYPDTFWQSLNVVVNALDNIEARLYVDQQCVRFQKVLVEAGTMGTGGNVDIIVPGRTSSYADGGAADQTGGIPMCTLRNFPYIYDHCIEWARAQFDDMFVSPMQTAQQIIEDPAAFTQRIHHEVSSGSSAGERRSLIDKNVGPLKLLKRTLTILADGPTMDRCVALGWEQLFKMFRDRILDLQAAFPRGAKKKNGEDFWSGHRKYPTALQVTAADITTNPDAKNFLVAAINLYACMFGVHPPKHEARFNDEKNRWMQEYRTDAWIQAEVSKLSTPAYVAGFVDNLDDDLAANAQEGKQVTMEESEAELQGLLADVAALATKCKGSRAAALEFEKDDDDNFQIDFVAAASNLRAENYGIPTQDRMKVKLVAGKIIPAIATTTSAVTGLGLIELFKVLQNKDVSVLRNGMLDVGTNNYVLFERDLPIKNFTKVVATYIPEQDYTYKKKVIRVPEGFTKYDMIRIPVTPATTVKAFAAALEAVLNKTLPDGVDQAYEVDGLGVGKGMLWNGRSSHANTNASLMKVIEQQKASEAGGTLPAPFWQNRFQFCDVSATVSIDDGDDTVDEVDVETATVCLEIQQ
The assay is described as follows: Leishmania donovani Ubiquitin Activating Enzyme (LdE1). The class given is functional. The note with it: 30 µM.

In assay [3] the target is AMP-activated protein kinase, AMPK (Homo sapiens) (UniProt P54646+O43741+P54619+Q9UGJ0+Q9Y478+Q13131+Q9UGI9). The assay is described as follows: AMP-dependent Kinase enzyme assay. An in vitro enzyme assay that detects ADP turnover that is directly proportional to AMPK activity. This uses naive AMPK that is activated during the assay with MK-8722. It is filed as functional. The conditions noted are these: 30 µM.

Assay [4] addresses Sialic acid-binding Ig-like lectin 9 (Homo sapiens) (UniProt Q9Y336). Kind of assay: Hs-Siglec9 ALPHAscreen SOP 20170721. The conditions noted are these: 10 µM. For orientation: Alpha assays give light when donor and acceptor beads are brought close together.
The test system of assay [5] is Trypanosoma cruzi. The assay is described as follows: Trypanosoma cruzi phosphomannomutase and mannose-1-phosphate guanylyltransferase assay. The class given is functional. The note with it: 10 µM.
The target of assay [6] is T2, Arginase-2, mitochondrial (Homo sapiens) (UniProt P78540).
T2 sequence (whole entry): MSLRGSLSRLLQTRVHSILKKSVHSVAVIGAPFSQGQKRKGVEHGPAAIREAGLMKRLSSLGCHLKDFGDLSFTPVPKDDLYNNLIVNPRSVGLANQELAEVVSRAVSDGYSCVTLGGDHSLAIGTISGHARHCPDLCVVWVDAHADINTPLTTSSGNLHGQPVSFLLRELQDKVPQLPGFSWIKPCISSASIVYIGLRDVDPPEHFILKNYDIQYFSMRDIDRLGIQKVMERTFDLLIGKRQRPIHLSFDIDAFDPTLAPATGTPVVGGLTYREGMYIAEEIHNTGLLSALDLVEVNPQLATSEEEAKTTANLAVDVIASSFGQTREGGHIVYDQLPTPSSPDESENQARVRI
The assay is described as follows: in vitro enzyme assay to detect the production of urea directly proportional to the activity of Arginase II. Also: in the data most compounds retested in dose-response had high values. It is filed as functional. The note with it: 33.3 µM.

Assay [7] addresses T3, Proteasome subunit beta (Trypanosoma cruzi) (UniProt O96673).
T3 sequence (whole entry): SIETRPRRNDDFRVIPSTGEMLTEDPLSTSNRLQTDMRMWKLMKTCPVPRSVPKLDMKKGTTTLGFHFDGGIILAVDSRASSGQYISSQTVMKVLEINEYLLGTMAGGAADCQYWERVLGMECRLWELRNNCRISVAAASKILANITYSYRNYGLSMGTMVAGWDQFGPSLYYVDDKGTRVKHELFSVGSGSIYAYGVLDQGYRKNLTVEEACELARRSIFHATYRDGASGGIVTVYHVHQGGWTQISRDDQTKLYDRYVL
Kind of assay: Trypanosoma cruzi proteasome chymotrypsin-like activity (TcProtChymo) assay. Also: in the data most compounds retested in dose-response had high values. The class given is functional. The conditions noted are these: 9.37 µM.

Assay [8] is filed under the species Homo sapiens. The assay is described as follows: To identify inhibition of the IFN signalling (Jak-Stat) pathway via expression of an eGFP reporter gene under the control of an IFN-stimulated response element (ISRE) containing MxA promoter. The class given is functional. The note with it: 30 µM.
Assay [9] has as its target T4, Tyrosyl-tRNA synthetase, putative (Trypanosoma cruzi (strain CL Brener)) (UniProt Q4DSP6).
T4 sequence (whole entry): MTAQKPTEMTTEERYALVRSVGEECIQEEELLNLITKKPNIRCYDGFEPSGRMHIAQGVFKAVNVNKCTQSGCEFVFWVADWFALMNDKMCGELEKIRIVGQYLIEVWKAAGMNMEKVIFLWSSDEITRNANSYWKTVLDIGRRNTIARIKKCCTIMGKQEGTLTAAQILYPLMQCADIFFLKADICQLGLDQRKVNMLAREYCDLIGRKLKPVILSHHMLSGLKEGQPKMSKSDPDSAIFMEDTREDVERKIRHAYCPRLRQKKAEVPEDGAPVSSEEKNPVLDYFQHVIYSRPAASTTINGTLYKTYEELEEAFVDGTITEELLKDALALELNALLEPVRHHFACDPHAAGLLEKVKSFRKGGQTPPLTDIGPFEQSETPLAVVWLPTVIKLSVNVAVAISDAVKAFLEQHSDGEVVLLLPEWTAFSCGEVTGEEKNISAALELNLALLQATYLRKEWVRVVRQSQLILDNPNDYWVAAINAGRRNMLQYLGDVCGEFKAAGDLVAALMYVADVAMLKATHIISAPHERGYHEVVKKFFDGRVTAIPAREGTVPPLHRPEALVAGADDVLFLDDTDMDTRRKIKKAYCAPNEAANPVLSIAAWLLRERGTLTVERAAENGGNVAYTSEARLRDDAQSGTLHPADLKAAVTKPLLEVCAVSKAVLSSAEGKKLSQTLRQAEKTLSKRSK
Kind of assay: Trypanosoma cruzi tyrosyl tRNA synthetase (TcYRS) _High Tyrosine SOP. Also: in the data most compounds retested in dose-response had high values. The class given is functional. The note with it: 30 µM.

Assay [10] concerns the target T4, Tyrosyl-tRNA synthetase, putative (Trypanosoma cruzi (strain CL Brener)). Kind of assay: Trypanosoma cruzi tyrosyl tRNA synthetase (TcYRS) SOP. It is filed as functional. The conditions noted are these: 30 µM.
Assay [11] has as its target Chromo domain-containing protein 1 (Saccharomyces cerevisiae (strain ATCC 204508 / S288c) (Baker's yeast)) (UniProt P32657). Kind of assay: ScCHD-1 Enzyme Inhibition Assay. Also: in the data most compounds retested in dose-response had high values. It is filed as functional. The note with it: 30 µM.

Each structure is given as a SMILES string. For some assays here: Potency and affinity values are given separately.

Chain of Sialic acid-binding Ig-like lectin 9 (Homo sapiens) (Q9Y336 whole entry): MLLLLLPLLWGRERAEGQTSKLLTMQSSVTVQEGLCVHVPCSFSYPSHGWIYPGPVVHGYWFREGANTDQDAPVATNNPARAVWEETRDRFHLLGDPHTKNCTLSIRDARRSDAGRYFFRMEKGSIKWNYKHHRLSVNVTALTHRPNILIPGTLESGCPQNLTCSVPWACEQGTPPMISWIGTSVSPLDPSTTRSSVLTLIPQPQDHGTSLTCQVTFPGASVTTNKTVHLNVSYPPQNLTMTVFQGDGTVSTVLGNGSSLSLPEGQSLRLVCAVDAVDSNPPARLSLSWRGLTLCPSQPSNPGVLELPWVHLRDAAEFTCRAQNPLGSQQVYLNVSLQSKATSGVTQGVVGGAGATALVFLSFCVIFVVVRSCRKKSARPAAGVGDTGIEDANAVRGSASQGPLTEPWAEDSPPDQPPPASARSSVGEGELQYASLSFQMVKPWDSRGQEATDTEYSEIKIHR
Chain of Chromo domain-containing protein 1 (Saccharomyces cerevisiae (strain ATCC 204508 / S288c) (Baker's yeast)) (P32657 whole entry, the tested form may be a part): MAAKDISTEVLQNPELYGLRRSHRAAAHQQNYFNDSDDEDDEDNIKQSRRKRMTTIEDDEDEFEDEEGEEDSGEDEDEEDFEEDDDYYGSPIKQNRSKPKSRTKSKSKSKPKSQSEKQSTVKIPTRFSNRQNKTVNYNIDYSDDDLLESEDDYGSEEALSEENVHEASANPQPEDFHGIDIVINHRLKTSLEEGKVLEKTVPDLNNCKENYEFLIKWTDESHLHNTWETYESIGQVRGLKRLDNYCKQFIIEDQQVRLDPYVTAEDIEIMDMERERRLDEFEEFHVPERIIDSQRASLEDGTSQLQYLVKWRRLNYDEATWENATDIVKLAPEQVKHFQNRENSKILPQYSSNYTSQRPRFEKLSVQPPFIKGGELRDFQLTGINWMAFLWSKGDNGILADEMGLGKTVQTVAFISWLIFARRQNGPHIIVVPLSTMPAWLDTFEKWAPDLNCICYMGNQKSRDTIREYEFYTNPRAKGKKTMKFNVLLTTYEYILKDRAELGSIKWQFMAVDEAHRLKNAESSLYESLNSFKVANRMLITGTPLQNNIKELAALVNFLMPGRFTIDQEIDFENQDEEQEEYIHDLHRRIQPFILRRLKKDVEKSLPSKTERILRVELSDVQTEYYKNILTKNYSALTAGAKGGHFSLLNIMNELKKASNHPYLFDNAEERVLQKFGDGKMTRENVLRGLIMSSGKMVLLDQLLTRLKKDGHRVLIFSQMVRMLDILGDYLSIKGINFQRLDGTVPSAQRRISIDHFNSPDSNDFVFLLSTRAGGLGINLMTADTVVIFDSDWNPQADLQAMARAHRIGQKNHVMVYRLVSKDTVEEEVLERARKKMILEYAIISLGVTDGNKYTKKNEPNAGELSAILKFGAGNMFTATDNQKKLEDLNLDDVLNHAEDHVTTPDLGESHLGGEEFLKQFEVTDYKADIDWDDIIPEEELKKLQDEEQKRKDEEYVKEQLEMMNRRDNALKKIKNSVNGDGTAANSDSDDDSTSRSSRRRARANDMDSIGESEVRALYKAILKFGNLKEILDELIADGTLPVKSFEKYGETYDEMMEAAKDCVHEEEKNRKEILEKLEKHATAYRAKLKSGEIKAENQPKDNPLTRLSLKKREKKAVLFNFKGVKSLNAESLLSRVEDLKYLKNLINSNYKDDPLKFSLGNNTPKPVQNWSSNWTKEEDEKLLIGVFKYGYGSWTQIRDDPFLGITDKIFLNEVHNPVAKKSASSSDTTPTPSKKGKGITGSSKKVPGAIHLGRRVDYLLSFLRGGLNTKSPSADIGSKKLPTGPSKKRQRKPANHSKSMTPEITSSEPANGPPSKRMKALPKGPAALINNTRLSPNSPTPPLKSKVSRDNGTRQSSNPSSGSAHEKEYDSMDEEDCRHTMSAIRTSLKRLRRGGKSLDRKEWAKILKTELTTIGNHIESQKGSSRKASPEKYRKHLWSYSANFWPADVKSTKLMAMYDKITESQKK
Chain of Protein translocase subunit SecA (Escherichia coli (strain K12)) (P10408 whole entry): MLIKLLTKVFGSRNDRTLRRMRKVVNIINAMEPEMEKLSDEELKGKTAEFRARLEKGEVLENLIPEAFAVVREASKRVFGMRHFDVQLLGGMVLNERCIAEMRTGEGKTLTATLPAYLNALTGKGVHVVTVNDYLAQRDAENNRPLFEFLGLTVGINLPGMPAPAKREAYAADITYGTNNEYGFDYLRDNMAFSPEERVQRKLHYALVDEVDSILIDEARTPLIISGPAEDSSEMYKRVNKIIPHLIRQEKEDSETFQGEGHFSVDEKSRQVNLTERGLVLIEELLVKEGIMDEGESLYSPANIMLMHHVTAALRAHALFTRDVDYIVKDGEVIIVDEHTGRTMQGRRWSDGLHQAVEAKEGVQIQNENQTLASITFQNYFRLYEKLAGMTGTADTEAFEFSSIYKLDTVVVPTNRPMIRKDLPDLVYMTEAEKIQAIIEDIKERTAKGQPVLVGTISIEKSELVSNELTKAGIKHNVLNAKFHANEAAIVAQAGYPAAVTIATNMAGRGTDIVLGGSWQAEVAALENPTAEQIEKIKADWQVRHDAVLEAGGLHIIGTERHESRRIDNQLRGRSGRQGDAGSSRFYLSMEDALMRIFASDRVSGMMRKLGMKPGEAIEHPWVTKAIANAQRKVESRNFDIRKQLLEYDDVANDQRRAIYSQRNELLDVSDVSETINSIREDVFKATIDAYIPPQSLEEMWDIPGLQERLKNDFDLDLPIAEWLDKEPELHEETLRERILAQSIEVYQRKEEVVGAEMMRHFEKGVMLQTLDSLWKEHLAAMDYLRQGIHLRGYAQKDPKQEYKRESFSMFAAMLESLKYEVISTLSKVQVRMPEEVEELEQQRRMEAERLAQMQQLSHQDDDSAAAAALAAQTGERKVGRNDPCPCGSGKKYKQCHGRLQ

For the molecule `COc1cc(N2C[C@H]3OCC[C@H]3[C@H](C(=O)NC3CC3)C2)ncn1`, the Percent Effect in assay [1] is -2.33%; in assay [2] it was 5.48%; in assay [3] it was -1.57%; in assay [4], 8.48%; in assay [5], 2.18%; in [6], 0.399%. Besides, the Percent Effect is 6.93% in [7]; 0.456% in assay [8]; 9.38% in assay [9]; 6.17% in [10]; -1.62% in assay [11].

Regarding `CCn1ccnc1CN1CCN(CCOc2ccccc2OC)CC1`, the Percent Effect in assay [1] was -1.18%; in assay [2] it was 0%; in assay [3] it was -0.305%; in assay [4], 3.72%; in assay [5] it was 6.39%; in [6] it was 4.21%. For the same molecule, the Percent Effect in [7] is 8.19%; in assay [8], 7.16%; in assay [9], 0.49%; in [10] it was 7.32%; in assay [11], -2.76%.

For `c1cnnc(N2CCCC(NCc3nc(C4CC4)no3)C2)c1` (stereo not given), the Percent Effect was -4.19% in assay [1]; -2.6% in assay [2]; -5.27% in assay [3]; 7.57% in [4]; 7.18% in assay [5]; 23.4% in [6]. Further, the Percent Effect is 11.3% in assay [7]; -1.78% in assay [8]; 16.1% in assay [9]; 28.4% in [10]; -2.42% in assay [11].

For the molecule `Cc1nn(C)c(N(C)C)c1CNCC(O)c1ccccc1` (stereo not given), the Percent Effect was -0.702% in [1]; 2.74% in assay [2]; -3.51% in assay [3]; -6.11% in [4]; -4.31% in assay [5]; 3.64% in assay [6]. Also, the Percent Effect was 16.1% in [7]; -8.18% in assay [8]; 3.23% in [9]; 10% in assay [10]; -3.32% in assay [11].

In the case of `O=C(NCCCn1cncn1)NCC(c1ccco1)N1CCCCC1` (stereo not given), the Percent Effect in assay [1] was 1.3%; in [2] it was 10.4%; in assay [3], 2.22%; in assay [4], -12.8%; in assay [5] it was -5.39%; in assay [6], 5.26%. Besides, the Percent Effect was 17.2% in assay [7]; 12.4% in assay [8]; 4.76% in assay [9]; 18.8% in assay [10]; -13.7% in assay [11].

Turning to `COCCn1cc2c(n1)C(CNCc1ccco1)OCC2` (stereo not given), the Percent Effect in assay [1] was -7.4%; in assay [2], -2.7%; in assay [3] it was 0.854%; in [4] it was 9.04%; in assay [5], -0.781%; in assay [6] it was 0.833%. Further, the Percent Effect is 18% in assay [7]; 13.2% in assay [8]; 3.96% in assay [9]; -3.66% in [10]; -1.08% in assay [11].

For `CSCC(C)(O)CNC(=O)c1cc(Br)ccc1Cl` (stereo not given), the Percent Effect in [1] was -6.56%; in assay [2], 2.74%; in assay [3] it was -10.3%; in [4], 29.6%; in [5], 9.01%; in assay [6] it was -4.54%. Further, the Percent Effect was 18.1% in assay [7]; 10.3% in assay [8]; 3.23% in [9]; 17.5% in assay [10]; 34.8% in assay [11].

Regarding `Cc1oc(C(=O)O)cc1S(=O)(=O)Nc1ccc(Cl)c(F)c1`, the Percent Effect in assay [1] is -4.46%; in assay [2], 0%; in [3] it was 1.91%; in assay [4] it was 3.7%; in assay [5], -5.24%; in assay [6], 2.85%. Moreover, the Percent Effect in [7] is -2.2%; in assay [8], 27.1%; in assay [9] it was -2.91%; in [10], -4.88%; in [11], -4.31%.

`Cc1nn(C)c2c(N3CCN(C(=O)C4CCC4)CC3)ncnc12`: the Percent Effect was -0.898% in assay [1]; 9.33% in [2]; 2.37% in assay [3]; -1.34% in assay [4]; -6.48% in assay [5]; -2.99% in [6]. Further, the Percent Effect was 13.7% in [7]; 14.9% in assay [8]; -15.9% in assay [9]; 15.4% in assay [10]; -9.22% in assay [11].

Turning to `Cc1nn(CC(=O)N2CCCC2Cn2cccn2)c(C)c1Cl` (stereo not given), the Percent Effect in assay [1] is -7.11%; in assay [2], 21.6%; in assay [3], 0.532%; in assay [4], 8.29%; in assay [5] it was 5.86%; in assay [6] it was 36.2%. Further, the Percent Effect is 22.9% in assay [7]; 21.4% in [8]; 9.9% in [9]; 20.7% in assay [10]; -6.56% in assay [11].
